Screening data: PubChem, several laboratories
Jurkat NFkB inh: lowers PMA/ionomycin-induced NF-kB signal in Jurkat cells; AID 435003; inhibition, % at 4 µM; 0.53% of 330,000 active; PMA/ionomycin-induced NF-kB luciferase reporter, luminescence; in the data active = inhibition above about 50%
697 NFkB inh: inhibitors of the PMA/ionomycin-induced NF-kB reporter in 697 B cells; 697 B-cell NF-kB luciferase reporter, 16 h; inhibition, % at 4 µM; 0.33% of 330,000 active; AID 435022; in the data active = inhibition above about 35%
Gli-Sufu antag: blocks Gli-Sufu signaling in a luciferase reporter | Sufu-KO-LIGHT fibroblasts, Gli luciferase reporter luminescence | inhibition, % at 5 µM | 0.74% of 340,000 active | AID 588413;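 active = inhibition above about 55%, limit read from the data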;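 also: 0% = DMSO-treated cells and 100% = wells with medium but no cells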
Shn3 3UTR inh: Schnurri-3 reporter inhibition in Clone20 osteoblasts | 0.52% of 360,000 active | Clone20 osteoblast Shn3 3'UTR firefly luciferase, 24 h | inhibition, % at 12.5 µM | AID 588674;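 active = mean inhibition of at least 75% with every replicate also reaching 75%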;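 also: 0% = median of neutral control wells and 100% = pilot-screen positive control compound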
Mdm2 MdmX PPI: human Mdm2/MdmX binding inhibition; 3% of 330,000 active; AID 485346; inhibition, % at 8 µM; SaOS-2 split-luciferase Mdm2/MdmX complementation, luminescence; O15151+Q00987;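 active = inhibition of at least 50% at 8 µM in the primary screen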
Target sequence (O15151 whole entry, looked up): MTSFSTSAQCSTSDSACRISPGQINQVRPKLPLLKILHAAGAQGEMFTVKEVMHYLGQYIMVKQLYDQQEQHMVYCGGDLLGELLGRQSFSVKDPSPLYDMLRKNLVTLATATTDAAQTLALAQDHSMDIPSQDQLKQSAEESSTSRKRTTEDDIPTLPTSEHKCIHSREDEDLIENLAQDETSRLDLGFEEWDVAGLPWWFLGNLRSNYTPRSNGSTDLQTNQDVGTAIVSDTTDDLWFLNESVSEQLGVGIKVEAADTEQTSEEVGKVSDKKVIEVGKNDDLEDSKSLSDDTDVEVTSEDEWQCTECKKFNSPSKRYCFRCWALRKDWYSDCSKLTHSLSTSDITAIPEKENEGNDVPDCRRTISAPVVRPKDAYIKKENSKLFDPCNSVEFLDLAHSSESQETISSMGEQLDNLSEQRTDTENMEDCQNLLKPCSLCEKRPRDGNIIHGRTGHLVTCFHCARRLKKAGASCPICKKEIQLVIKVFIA
Target sequence (Q00987 whole entry, looked up): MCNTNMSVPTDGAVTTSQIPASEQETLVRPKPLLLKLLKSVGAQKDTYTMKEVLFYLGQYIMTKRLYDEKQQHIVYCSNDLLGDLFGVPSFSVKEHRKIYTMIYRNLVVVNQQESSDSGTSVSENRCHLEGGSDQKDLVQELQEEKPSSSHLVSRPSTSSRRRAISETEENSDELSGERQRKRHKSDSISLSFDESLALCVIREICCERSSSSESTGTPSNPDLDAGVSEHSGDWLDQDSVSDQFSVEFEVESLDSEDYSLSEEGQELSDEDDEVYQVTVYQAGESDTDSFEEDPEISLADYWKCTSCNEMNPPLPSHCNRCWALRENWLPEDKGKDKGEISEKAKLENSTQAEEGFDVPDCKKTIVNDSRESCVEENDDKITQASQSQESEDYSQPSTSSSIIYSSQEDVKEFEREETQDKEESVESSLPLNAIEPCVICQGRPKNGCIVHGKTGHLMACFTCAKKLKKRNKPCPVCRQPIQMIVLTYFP
Mdm2-MdmX conf: human Mdm2/MdmX binding inhibition, confirmed | inhibition, % at 8 µM | luminescent assay | AID 489028 | shares compounds with Mdm2 MdmX PPI | 55% of 10,000 active; in the data active = inhibition above about 40%
Full FLuc ctr: counter-screen for Mdm2/MdmX inhibitors: full-length luciferase | AID 504607 | inhibition, % at 8 µM | shares compounds with Mdm2 MdmX PPI | SaOS-2 full-length luciferase counterscreen, luminescence | 77% of 6,200 active;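 active = mean inhibition at 8 µM reaching about 37%, which flags the compound as non-specific, limit read from the data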;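 also: p53-null SaOS-2 cells with luciferase driven by a doxycycline-inducible promoter; compound on cells about two nights before reading with doxycycline added after day one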
Numbers without * were called inactive; / = no result shown. In the library only some 3.8% were active in any assay of this set; here they are far more common.

SMILES	Jurkat NFkB inh	697 NFkB inh	Gli-Sufu antag	Shn3 3UTR inh	Mdm2 MdmX PPI	Mdm2-MdmX conf	others
COc1ccc(-c2nnc(SCC(=O)Nc3sc4c(c3C#N)CCCC4)n2-c2ccccc2)cc1	-1.9	-16.8	21.3	-11.5	78.3*	0.5
COCCn1c(CN2CCN(C(=O)c3ccco3)CC2)nc2c1c(=O)n(C)c(=O)n2C	-9.0	-11.2	-12.2	2.9	-4.4	/
Cc1cc(=O)[nH]c(SCC(=O)Nc2cccc3ccccc23)c1C#N	14.1	20.6	6.7	15.2	5.9	/
CCOc1cc(CNC(C)(C)CO)cc(Br)c1OCc1ccc(Cl)cc1Cl	13.9	23.8	14.3	34.2	96.0*	49.5*	Full FLuc ctr=36.9*
CN1CCC(N(C)C(=O)c2ccc(Cl)c(S(=O)(=O)N(C)c3ccc(Cl)cc3)c2)CC1	-10.4	-6.2	8.2	17.2	13.1	/
Cc1cc(C)c2sc(N(CCCN(C)C)C(=O)c3ccc(S(=O)(=O)N4CCc5ccccc5C4)cc3)nc2c1	14.8	1.5	/	-28.0	99.4*	99.2*	Full FLuc ctr=41.6*
CC(=O)Nc1ccc(C(=O)OCC(=O)NC2CCCCCC2)cc1	/	/	/	2.2	/	/
COc1cc(-c2cc(-c3ccccc3)nc(SCC(=O)Nc3nccs3)c2C#N)cc(OC)c1OC	-8.5	19.8	-4.5	12.5	51.4*	25.6
CCOc1ccc2nc(Nc3nc(CSc4nnnn4-c4ccccc4)cc(=O)[nH]3)nc(C)c2c1	32.9	-11.1	15.6	19.1	75.1*	15.6
C=CCn1c(SCC(=O)Nc2ccc3c(c2)OCCO3)nc2cc(C(=O)O)ccc2c1=O	-3.9	-25.8	0.3	-15.2	-34.0	/
COc1cc(/C=N/NC(=Nc2ccc(C)cc2)c2nc3ccccc3s2)ccc1O	-57.7	-86.3	-29.1	52.1	82.8*	79.5*	Full FLuc ctr=50.8*
CC(C)[C@@]1(c2ccc(Cl)cc2)ON(c2ccccc2C(F)(F)F)C1=O	0.0	13.6	/	/	75.0*	43.8*	Full FLuc ctr=49.6*
COc1ccc(C)cc1NC(=O)Nc1ccncc1	11.9	6.2	-10.3	-11.8	20.4	/
CCOCCCNC(=O)c1cc(C)nn1-c1ccccc1	10.6	6.1	3.3	7.0	7.4	/
Cc1cccc(NC(=O)c2cc(-c3cccnc3)nc3c(C)cccc23)n1	9.5	-8.4	6.5	25.8	50.3*	1.8
COc1ccccc1/C=N/NC(=O)C(=O)Nc1ccccc1OC(F)(F)C(F)F	10.1	16.6	16.1	-1.3	21.7	/
COc1ccc(CC(=O)NNC(=O)c2cc(C)oc2C)cc1OC	-4.8	-27.7	-3.5	-50.2	7.2	/
Fc1cccc(F)c1[B-](F)(F)F	/	/	-1.6	14.8	/	/
O=C(CSc1nc(-c2ccco2)cc(C(F)(F)F)n1)NCCc1ccccc1	1.4	16.3	5.1	-4.5	72.9*	68.0*	Full FLuc ctr=21.1
COc1ccc2[nH]c3c(c2c1)CCN1C(=O)N([C@@H](C)C(=O)NC2CCCCC2C)C(=O)[C@]31C (some centres undefined)	5.9	-11.3	10.2	26.9	12.8	/
CC1c2ccsc2CCN1C(=O)NC(=O)c1ccc(Cl)cc1 (centres undefined)	21.3	10.5	-17.0	13.2	21.7	/
CCCOc1ccc2ccccc2c1/C=N/n1c(C)nnc1-n1nc(C)cc1C	49.1	-2.6	7.8	-13.4	51.6*	54.1*	Full FLuc ctr=53.7*
CCc1noc(C)c1C(=O)N(Cc1ccccc1)c1c(N)n(CCOC)c(=O)[nH]c1=O	-5.5	-9.2	4.0	7.0	16.2	/
COc1ccc(-c2ccc(SCC(=O)N3CCN(c4ccccc4)CC3)nn2)cc1	8.8	-33.3	1.0	7.2	52.3*	10.2
O=C(c1cccc(COc2cccc3ccccc23)c1)N1CCCC1	-17.2	-115.5	-41.5	-21.4	50.1*	23.6
SMILES	Jurkat NFkB inh	697 NFkB inh	Gli-Sufu antag	Shn3 3UTR inh	Mdm2 MdmX PPI	Mdm2-MdmX conf	others
O=C(Sc1nnc(-c2ccccc2)o1)N1c2ccccc2Sc2ccccc21	3.7	11.3	-3.7	2.9	59.5*	22.1
C[C@@H](CN1C2=NC[C@H](Cc3ccc(O)cc3)N2C[C@H]1Cc1ccc(O)cc1)NC(=O)CCC1CCCCC1	7.5	4.1	13.7	-1.2	24.2	/
CC(OC(=O)c1ccc(-n2cnnn2)cc1)C(=O)Nc1ccc(F)c(F)c1F (centres undefined)	4.1	13.8	-6.6	-4.7	-1.8	/
Nc1nc2c(Cl)ccc(Cl)c2s1	5.0	21.3	-0.1	-2.0	29.3	/
O=C(c1ccco1)N1CCN(c2ccc([N+](=O)[O-])c(N3CCOCC3)c2)CC1	5.3	12.6	3.5	-4.1	17.3	/
Cc1cccc(Nc2nnc(SCC(=O)NC(=O)Nc3ccc4c(c3)OCCO4)s2)c1	7.3	21.5	-4.1	18.1	91.0*	23.9
CC(=O)Nc1ccc(S(=O)(=O)N(C)c2ccccc2)cc1	5.4	-0.5	-0.8	-2.2	-22.9	/
CC1CCc2nc(N)c(C#N)c(-c3cccnc3)c2C1 (centres undefined)	32.4	-6.6	-11.7	20.6	84.3*	78.5*	Full FLuc ctr=20.8
CCCN1CCN(C(=O)CCCn2c(C)c3cnn(-c4ccccc4)c(=O)c3c2C)CC1	8.0	13.0	4.7	-3.3	12.3	/
Oc1ccc(C[C@H]2CNCCN2CC2CCCCC2)cc1	6.1	4.4	5.5	-20.6	-3.5	/
O=C(N/N=C/c1ccc(O)cc1O)c1ccc(CN2C(=O)c3cccc4cccc2c34)cc1	33.2	-78.0	21.5	94.0*	75.3*	74.5*	Full FLuc ctr=29.2
c1ccc2c(NCCc3c[nH]c4ccccc34)c3ccccc3nc2c1	-10.5	-30.0	15.4	73.5	100.3*	60.4*	Full FLuc ctr=54.9*
O=C(Nc1cnccn1)Nc1cccc(Cl)c1Cl	-4.5	-17.9	-11.6	-47.3	76.7*	68.0*	Full FLuc ctr=104.8*
COc1ccc(C(=O)Nc2nc(-c3ccccn3)cs2)cc1S(=O)(=O)N1CCOCC1	9.5	-1.7	-2.3	68.8	49.1	/
CC1CCCCC1N(C)C1CCN(C(=O)CNC(=O)/C=C/c2cccc(Cl)c2)CC1 (centres undefined)	38.7	-56.0	20.4	18.0	53.4*	51.8*	Full FLuc ctr=91.7*
COc1ccc([C@@]2(C(C)C)ON(c3ccccc3C(F)(F)F)C2=O)cc1	8.2	14.0	-17.3	-26.4	79.8*	56.2*	Full FLuc ctr=44.8*
CCOc1ccc(NC(=O)CSc2ccc(-c3ccccn3)nn2)cc1	11.7	-6.4	-14.2	4.3	24.1	/
CCN1CCN(c2cc(-c3ccccc3)nc3cc(-c4cccc(F)c4)nn23)CC1	15.1	-9.8	13.6	22.7	67.7*	3.2
